The source made the active and inactive calls. Unless noted, how the calls were made is not given here.

This passage reports composite z-score and z-score results from PubChem BioAssay.

The nature of test [1]: compounds binding Alexa647 anti-His antibody – biochemical, small-molecule microarray, 635 nm fluorescence, artefact control for SMM control protein annotation, primary screen (AID 1128).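 Further: score merges feature fluorescence with signal-to-noise for each printed compound spot.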 The note with it: higher = more signal.
The test system of test [2] is Human papillomavirus type 1a E7 protein (residues 1-88). Kind of test: HPV1a E7 small-molecule binders, primary screen, biochemical, small-molecule microarray, residues 1-88, 635 nm (AID 1129). The note with it: small-molecule microarray binding, fluorescence 635 nm; higher = more signal.
Test [3] addresses Focal adhesion kinase 1 (Homo sapiens) (UniProt Q05397). In words: PTK2 protein binding on printed compound slides – biochemical, small-molecule microarray, 635/667 nm fluorescence, BSA, DTT, primary screen (AID 1130).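 Further: composite of spot emission at 667 nm and signal to noise over triplicate slides.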 The note with it: 635 nm fluorescence, higher = more signal.
Test [4] deals with Fibrinogen (Alexa647-labelled). In words: Alexa647-fibrinogen binding to printed small molecules – biochemical, small-molecule microarray, 635/667 nm fluorescence, artefact control for SMM control-protein annotation, profiling panel (AID 1131).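 Further: z-score merges 667 nm fluorescence with per-spot signal-to-noise over triplicate slides.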 The note with it: fibrinogen-A647 binding fluorescence, higher = more signal.
The target of test [5] is Follistatin (Homo sapiens) (UniProt P19883). In words: FST protein binding to printed compounds – biochemical, small-molecule microarray, 635/667 nm fluorescence, primary screen (AID 1132). The note with it: 635 nm fluorescence, higher = more signal.
For test [6], the target named is Fibroblast growth factor 2 (Homo sapiens) (UniProt P09038). Kind of test: basic fibroblast growth factor binding to printed compounds – biochemical, small-molecule microarray, 635/667 nm fluorescence, primary screen (AID 1133). The note with it: FGF2, fluorescence 635/667, higher = more signal.
Test [7] can be described thus: JC-1 mitochondrial potential readout, lung cancer cells – cell-based, A549, JC-1 fluorescence, basal, 24 h, 100 nL, profiling panel (AID 1138).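 Further: A549 lung adenocarcinoma cells under basal conditions with no added stimulus; test concentration not given here.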 The note with it: higher = more signal.
Another test has as its system Lefty1. In words: Lefty1 protein binding to printed compounds – biochemical, small-molecule microarray, 635/667 nm fluorescence, primary screen (AID 1139). The note with it: fluorescence 635/667, higher = more signal.
In test [8] the test system is wheat germ agglutinin (Triticum aestivum), Alexa647-labelled. In words: Alexa647-WGA lectin binding to printed small molecules – biochemical, small-molecule microarray, 635/667 nm fluorescence, artefact control for SMM control-protein annotation, profiling panel (AID 1140).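 Further: score merges 667 nm feature emission with signal to noise over triplicate slides.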 The note with it: WGA-A647 binding, 635 nm fluorescence, higher = more signal.
The target in test [9] is Luciferin 4-monooxygenase (Photinus pyralis) (UniProt P08659). Kind of test: inhibition of purified Photinus pyralis luciferase – biochemical, luminescence, purified enzyme, 2006 set, primary screen (AID 1141).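 Further: cell-free assay with purified firefly luciferase at 100 ng per well in PBS; test concentration not given here.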 The note with it: purified firefly luciferase, SteadyGlo luminescence, 30 min; higher = more signal, called active from +8 up or from −8 down.
In test [10] the test system is Wnt5a (protein binding on small-molecule microarray). In words: small molecules binding Wnt5a protein – biophysical, small-molecule microarray, 635/667 nm fluorescence, primary screen (AID 1142).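 Further: fluorescence read at 667 nm with signal to noise per printed feature.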 The note with it: 635 nm fluorescence, higher = more signal.
A short description of test [11]: ATP-based viability of Huh7 replicon cells – cell-based, CellTiter-Glo luminescence, basal, 48 h, cytotoxicity control for HCV replication inhibitor project, primary screen (AID 1143).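 Further: Huh7 hepatoma cells carrying a hepatitis C replication reporter with no stimulus; test concentration not given here.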 The note with it: higher = more signal, called active from +8 up or from −8 down. (In general: A replicon is a self-replicating genome or part of one, used to study replication in cells.)

The nature of test [12]: Pseudomonas biofilm growth suppression – PAO1 strain, BacTiter-Glo luminescence, LB-PBS, primary screen (AID 1144). The note with it: P. aeruginosa PAO1 biofilm, 12 h, higher = more signal.
Test [13] in a line: basal CRE-LacZ reporter activity in PC12 – cell-based, unstimulated, primary screen (AID 1145). The note with it: no forskolin, luminescence, 4.5 h, higher = more signal, called active from +8 up or from −8 down.
A short description of test [14]: forskolin-driven CRE-LacZ activity in PC12 – cell-based, CRE-LacZ reporter, forskolin-stimulated, primary screen (AID 1146).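 Further: PC12 cells with 6xCRE LacZ reporter stimulated by forskolin 10 µM; beta-galactosidase reporter signal reflecting CREB driven transcription.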 The note with it: luminescence, 4.5 h, higher = more signal, called active from +8 up or from −8 down.
Test [15] deals with Streptavidin (Streptomyces avidinii) (UniProt P22629). Kind of test: compounds binding control protein streptavidin – biophysical, small-molecule microarray, 635/667 nm fluorescence, artefact control for SMM compound annotation, primary screen (AID 1147).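 Further: signal reflects streptavidin binding to arrayed compounds as a control protein.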 The note with it: higher = more signal.
Test [16] in a line: probe aInhba binding on compound microarray – biochemical, small-molecule microarray, 635/667 nm fluorescence, primary screen (AID 1148).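 Further: score merges 667nm spot fluorescence with signal-to-noise for antibody binding to printed compounds.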 The note with it: higher = more signal.
Test [17] deals with Torsin-1A (Homo sapiens) (UniProt O14656). In words: TOR1A wild-type binding on microarray – cell lysate, small-molecule microarray, lysate, 635/667 nm, primary screen (AID 1149). The note with it: COS7 hTOR1A-WT lysate, 635 nm fluorescence, higher = more signal.
The target is the same in test [18]. In words: torsin A mutant lysate binding on microarrays – cell lysate, small-molecule microarray, COS7 lysate, 635/667 nm fluorescence, primary screen (AID 1150).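 Further: score pools 667 nm emission and signal to noise measuring lysate protein binding.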 The note with it: COS7 hTOR1A mutant lysate, 635 nm fluorescence, higher = more signal.
Test [19] has as its system Sonic hedgehog protein (Shh). Kind of test: Sonic hedgehog microarray binding compounds – biochemical, small-molecule microarray, 635/667 nm fluorescence, primary screen (AID 1151).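 Further: Shh protein binding to compounds spotted on small-molecule microarray slides; score combines spot fluorescence intensity with signal-to-noise across triplicate slides.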 The note with it: 635 nm fluorescence, higher = more signal.

Sequence of Fibroblast growth factor 2 (Homo sapiens) (P09038 whole entry, looked up): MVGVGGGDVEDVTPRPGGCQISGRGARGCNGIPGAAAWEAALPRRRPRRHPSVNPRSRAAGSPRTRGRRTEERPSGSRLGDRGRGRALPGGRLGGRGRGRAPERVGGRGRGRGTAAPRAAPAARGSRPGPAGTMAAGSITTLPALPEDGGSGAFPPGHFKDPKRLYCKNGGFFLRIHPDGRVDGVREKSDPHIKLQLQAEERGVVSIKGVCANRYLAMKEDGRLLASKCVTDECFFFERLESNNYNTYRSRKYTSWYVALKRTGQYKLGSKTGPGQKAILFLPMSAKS
Sequence of Torsin-1A (Homo sapiens) (O14656 whole entry, looked up): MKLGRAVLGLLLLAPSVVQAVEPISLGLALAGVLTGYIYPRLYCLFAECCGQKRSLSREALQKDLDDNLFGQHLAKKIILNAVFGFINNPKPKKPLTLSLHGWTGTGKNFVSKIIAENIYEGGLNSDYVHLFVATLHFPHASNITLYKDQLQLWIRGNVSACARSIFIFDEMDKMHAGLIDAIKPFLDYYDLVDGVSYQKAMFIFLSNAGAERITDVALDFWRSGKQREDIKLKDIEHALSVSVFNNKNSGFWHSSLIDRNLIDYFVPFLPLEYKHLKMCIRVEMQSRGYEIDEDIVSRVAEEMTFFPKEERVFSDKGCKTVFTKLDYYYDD
Sequence of Luciferin 4-monooxygenase (Photinus pyralis) (P08659 whole entry, looked up): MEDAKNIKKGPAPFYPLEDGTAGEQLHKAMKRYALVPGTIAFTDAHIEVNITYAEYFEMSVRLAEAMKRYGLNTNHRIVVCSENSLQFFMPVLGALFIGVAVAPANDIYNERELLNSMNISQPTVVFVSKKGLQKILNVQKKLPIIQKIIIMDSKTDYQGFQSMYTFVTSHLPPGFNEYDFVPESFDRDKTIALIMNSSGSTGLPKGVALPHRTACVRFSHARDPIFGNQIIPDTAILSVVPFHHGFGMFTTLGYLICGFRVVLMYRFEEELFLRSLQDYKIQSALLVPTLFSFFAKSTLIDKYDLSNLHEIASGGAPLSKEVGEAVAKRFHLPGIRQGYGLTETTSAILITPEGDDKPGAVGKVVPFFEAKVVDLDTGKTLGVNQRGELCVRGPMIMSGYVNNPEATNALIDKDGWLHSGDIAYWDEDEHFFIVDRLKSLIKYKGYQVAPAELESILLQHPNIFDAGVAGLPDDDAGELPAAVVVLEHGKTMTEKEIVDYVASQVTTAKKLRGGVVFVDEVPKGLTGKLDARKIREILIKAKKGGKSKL
Sequence of Follistatin (Homo sapiens) (P19883 whole entry, looked up): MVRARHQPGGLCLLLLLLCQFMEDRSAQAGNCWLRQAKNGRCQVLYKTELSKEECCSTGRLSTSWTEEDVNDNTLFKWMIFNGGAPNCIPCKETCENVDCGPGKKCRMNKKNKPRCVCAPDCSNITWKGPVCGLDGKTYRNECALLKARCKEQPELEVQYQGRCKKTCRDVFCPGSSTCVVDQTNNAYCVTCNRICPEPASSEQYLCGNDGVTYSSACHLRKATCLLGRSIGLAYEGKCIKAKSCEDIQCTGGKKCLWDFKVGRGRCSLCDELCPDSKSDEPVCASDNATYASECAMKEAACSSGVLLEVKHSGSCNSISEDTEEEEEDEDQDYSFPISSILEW
Sequence of Streptavidin (Streptomyces avidinii) (P22629 whole entry, looked up): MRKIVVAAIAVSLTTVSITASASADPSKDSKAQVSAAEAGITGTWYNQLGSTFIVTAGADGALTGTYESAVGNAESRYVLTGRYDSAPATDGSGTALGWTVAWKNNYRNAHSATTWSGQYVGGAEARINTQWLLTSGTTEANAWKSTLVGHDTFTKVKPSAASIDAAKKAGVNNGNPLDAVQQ
Sequence of Focal adhesion kinase 1 (Homo sapiens) (Q05397 whole entry, looked up): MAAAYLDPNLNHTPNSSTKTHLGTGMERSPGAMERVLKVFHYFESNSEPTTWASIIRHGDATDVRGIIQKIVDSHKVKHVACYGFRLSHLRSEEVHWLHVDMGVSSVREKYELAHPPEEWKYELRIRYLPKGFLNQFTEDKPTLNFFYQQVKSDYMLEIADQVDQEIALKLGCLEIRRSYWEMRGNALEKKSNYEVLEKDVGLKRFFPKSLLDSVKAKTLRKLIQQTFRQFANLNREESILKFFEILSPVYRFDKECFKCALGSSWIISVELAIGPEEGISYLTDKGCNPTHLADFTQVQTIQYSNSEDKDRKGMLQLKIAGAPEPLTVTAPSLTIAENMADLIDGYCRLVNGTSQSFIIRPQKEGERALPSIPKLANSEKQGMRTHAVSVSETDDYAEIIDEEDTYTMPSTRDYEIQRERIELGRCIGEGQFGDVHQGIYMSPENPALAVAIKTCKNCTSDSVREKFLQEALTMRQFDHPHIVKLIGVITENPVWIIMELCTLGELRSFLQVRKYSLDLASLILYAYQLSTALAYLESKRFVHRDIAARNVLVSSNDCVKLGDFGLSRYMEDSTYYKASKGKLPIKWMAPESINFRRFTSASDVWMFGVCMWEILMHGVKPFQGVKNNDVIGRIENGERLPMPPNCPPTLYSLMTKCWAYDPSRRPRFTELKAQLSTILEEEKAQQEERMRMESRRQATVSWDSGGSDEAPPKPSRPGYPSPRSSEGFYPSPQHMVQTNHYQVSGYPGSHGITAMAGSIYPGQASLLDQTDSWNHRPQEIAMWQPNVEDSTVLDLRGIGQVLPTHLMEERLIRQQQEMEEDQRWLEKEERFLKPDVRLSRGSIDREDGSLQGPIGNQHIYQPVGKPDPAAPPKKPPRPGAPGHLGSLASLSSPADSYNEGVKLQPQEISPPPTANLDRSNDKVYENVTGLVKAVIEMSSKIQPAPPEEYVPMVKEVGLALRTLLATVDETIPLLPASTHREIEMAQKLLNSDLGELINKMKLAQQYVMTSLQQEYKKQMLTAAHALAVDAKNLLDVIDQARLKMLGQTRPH

For `CC(C)CNC(=O)[C@@H]1c2ccccc2C(=O)N(C2Cc3ccccc3C2)[C@H]1c1ccc(CO)cc1`, the composite z-score in test [1] is 0.245; in [2], 0.516; in [3] it was -0.587; in test [4], 0.182; in [5], 0.348; in test [6], 0.579. In addition, the composite z-score in the test on Lefty1 was -0.499; in test [8], -0.19; in test [10], -0.0027; in [15], -0.861; in test [16] it was -0.106; in the test with Torsin-1A (Homo sapiens) [17] it was -1.03. Also, the composite z-score with Torsin-1A (Homo sapiens) [18] stood at 0.0877; in test [19] it was 0.436. Further, the z-score in test [7] is 3.56; in [9], -0.843 (inactive); in [11], -0.13 (inactive); in test [12], 0.92 (inactive); in [13], 0.118 (inactive); in test [14] it was -0.748 (inactive).

In the case of `CC(C)CNC(=O)[C@@H]1c2ccccc2C(=O)N(CC23CC4CC(CC(C4)C2)C3)[C@H]1c1ccc(CO)cc1`, the composite z-score was 1.94 in [1]; 1.14 in test [2]; 0.257 in test [3]; 0.592 in test [4]; 0.466 in [5]; -0.0903 in test [6]. The composite z-score is 0.366 with Lefty1; 0.674 in [8]; 0.0626 in [10]; 0.524 in test [15]; -0.212 in test [16]; -0.218 with Torsin-1A (Homo sapiens) [17]. Also, the figures for the composite z-score (with Torsin-1A (Homo sapiens) [18]; in test [19]) were 0.546 and 0.354, respectively. The z-score in test [7] is 0.47; in test [9], 1.27 (inactive); in test [11], -3.74 (inactive); in test [12], -1.44 (inactive); in test [13], -0.206 (inactive); in test [14], -0.401 (inactive).

As to `COCCOC(=O)N1C(=O)[C@@]2(c3cc(C#CC4=CCCCC4)ccc31)[C@H](C(=O)N1CCN(c3ncccn3)CC1)[C@H]1C(=O)O[C@H](c3ccccc3)[C@H](c3ccccc3)N1[C@@H]2c1ccccc1OCCO`, the composite z-score is 0.353 in test [1]; 1.18 in test [2]; 0.377 in [3]; 0.936 in [4]; 1.18 in [5]; 0.956 in test [6]. The composite z-score with Lefty1 was 0.787; in test [8] it was 0.792; in test [10] it was 0.337; in [15], 0.496; in test [16], -0.0332; in the test with Torsin-1A (Homo sapiens) [17], 0.825. The composite z-score worked out at 0.598 with Torsin-1A (Homo sapiens) [18] and 1.47 in test [19]. Also, the z-score in [7] was -1.3; in test [9] it was -1.22 (inactive); in test [11], -5.9 (inactive); in test [12], -2.51 (inactive); in [13], -2.11 (inactive); in test [14], -1.32 (inactive).

Regarding `COC(=O)[C@@]1(CCC(=O)OC(C)(C)C)N=C(c2ccc(OCCCO)cc2)O[C@H]1c1ccccc1CN=[N+]=[N-]`, the composite z-score in test [1] was 0.656; in [2] it was 0.0163; in test [3], -0.0599; in [4], 0.0201; in [5] it was 0.663; in [6] it was 0.442. Moreover, the composite z-score with Lefty1 was -0.756; in test [8], 0.249; in test [10] it was 0.113; in test [15], -0.139; in [16], 0.241; with Torsin-1A (Homo sapiens) [17], -0.193. In addition, the composite z-score in the test with Torsin-1A (Homo sapiens) [18] was determined as 0.261; in [19], 0.339. For the same compound, the z-score in test [7] was 0.895; in test [9], -0.488 (inactive); in test [11] it was -2.35 (inactive); in test [12], -0.0281 (inactive); in test [13], 1.94 (inactive); in test [14] it was -1.55 (inactive).

Consider `CC(C)C[C@@H]1NC(=O)[C@@H]2C[C@H](C(=O)O)[C@H](c3ccc(O)cc3)N2C1=O`, for which the composite z-score in [1] worked out at 2.41; in test [2], 1.13; in test [3], 0.6; in test [4], 0.878; in test [5], 1.37; in test [6], 1.49. Besides, the composite z-score in the test with Lefty1 was 1.04; in test [8], 0.938; in test [10], 0.415; in test [15] it was 0.741; in [16], -0.013; in the test with Torsin-1A (Homo sapiens) [17] it was 0.656. In addition, the values for the composite z-score (with Torsin-1A (Homo sapiens) [18]; in test [19]) were 1.05 and 1.74, respectively. For the same compound, the z-score in [7] was 0.892; in test [9], -2.98 (inactive); in test [11], -0.393 (inactive); in test [12], -0.934 (inactive); in test [13] it was -0.114 (inactive); in test [14] it was -0.837 (inactive).
